The source of these data is PubChem BioAssay (NCI).

What all share (experiment): NCI-60 one-dose screen, 48 h (100 = growth as untreated, 0 = no growth, -100 = all killed)
The test system of one test is SR leukemia. The settings on record: 10 µM unless noted.
A further test has as its system RPMI-8226 leukemia. The note with it: 10 µM unless noted.
The subject of the next test is OVCAR-8 ovarian. The note with it: 10 µM unless noted.
The subject of a further test is OVCAR-5 ovarian. The note with it: 10 µM unless noted.
A further test concerns OVCAR-4 ovarian. The note with it: 10 µM.
In a further test the test system is SK-OV-3 ovarian. The note with it: 10 µM unless noted.
A further test concerns IGROV1 ovarian. The settings on record: 10 µM unless noted.
The next test relates to OVCAR-3 ovarian. The note with it: 10 µM unless noted.
In a further test the test system is HS 578T breast. The settings on record: 10 µM unless noted.
A further test concerns NCI/ADR-RES ovarian. The settings on record: 10 µM unless noted.
The next test has as its system T-47D breast. The note with it: 10 µM unless noted.
The subject of a further test is MDA-MB-435 melanoma. The note with it: 10 µM unless noted.
Another test deals with SW-620 colon. The settings on record: 10 µM unless noted.
For a further test, the system named is MCF7 breast. The settings on record: 10 µM unless noted.
In a further test the test system is HCT-116 colon. The note with it: 10 µM unless noted.
A further test relates to HCC-2998 colon. The settings on record: 10 µM unless noted.
Another test deals with KM12 colon. The note with it: 10 µM unless noted.

Each structure is given as a SMILES string. About 83,000 compounds went through this panel and 20% of them were active in at least one assay; those are over-represented in the sample as a whole.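 Interpretation: 100, growth as untreated; towards 0, rising growth inhibition; 0, no net growth; 0 to -100, cell death. Compounds scoring below 10 were considered active.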 A number with no mark means an inactive call. Calls of active or inactive are those of the source.

In the case of `COc1ccc(C=C2c3ccccc3-c3ccccc32)cc1`, the growth is 23.4% in the test with SR leukemia; 68.2% in the test on RPMI-8226 leukemia; 67.1% in the test with OVCAR-8 ovarian; 92.4% with OVCAR-5 ovarian; 80.2% in the test with OVCAR-4 ovarian; 60.6% in the test on SK-OV-3 ovarian. In addition, the growth in the test on IGROV1 ovarian was 58.3%; in the test with OVCAR-3 ovarian, 18%; with HS 578T breast, 56.3%; in the test on NCI/ADR-RES ovarian, 20.2%; in the test with T-47D breast, 46.6%; in the test with MDA-MB-435 melanoma, -10.4% (active). The growth with SW-620 colon was 19.4%; in the test with MCF7 breast, 13%; in the test with HCT-116 colon it was 16.9%; in the test on HCC-2998 colon it was 73.6%; in the test on KM12 colon, 24.8%.

In the case of `CCN(CC)c1ccc(/C=C/C=C2\NC(=O)NC2=O)cc1`, the growth was 21.1% with SR leukemia; 41% in the test with RPMI-8226 leukemia; 36% in the test on OVCAR-8 ovarian; 58.1% in the test with OVCAR-5 ovarian; 50.5% in the test with OVCAR-4 ovarian; 29.1% in the test with SK-OV-3 ovarian. The growth was 49.7% in the test on IGROV1 ovarian; 25.5% with OVCAR-3 ovarian; 50.4% in the test on HS 578T breast; 3.98% (active) with NCI/ADR-RES ovarian; 31.9% in the test with T-47D breast; -5.48% (active) with MDA-MB-435 melanoma. The growth was 31.2% with SW-620 colon; 20.4% in the test with MCF7 breast; 10.1% with HCT-116 colon; 37.2% with HCC-2998 colon; 32.4% in the test on KM12 colon.

As to `Oc1ccc(N=Nc2nccs2)c(O)c1`, the growth in the test on SR leukemia is 8.21% (active); in the test with RPMI-8226 leukemia it was 20.1%; in the test with OVCAR-8 ovarian it was 36.4%; in the test with OVCAR-5 ovarian it was 87.5%; in the test with OVCAR-4 ovarian, 25.9%; in the test on SK-OV-3 ovarian it was 78.2%. Also, the growth is 42.9% with IGROV1 ovarian; -1.86% (active) in the test with OVCAR-3 ovarian; 80.2% with HS 578T breast; 12.4% in the test on NCI/ADR-RES ovarian; 58.1% in the test with T-47D breast; 64.4% in the test on MDA-MB-435 melanoma. Also, the growth is 41.3% in the test with SW-620 colon; 57.1% with MCF7 breast; 5.98% (active) with HCT-116 colon; 73.4% with HCC-2998 colon; 51.7% with KM12 colon.

With `CCNc1cc2c(cc1Br)-c1ccccc1C2=O`, the growth with SR leukemia was 91.6%; in the test on RPMI-8226 leukemia it was 100%; in the test with OVCAR-8 ovarian, 90.1%; in the test with OVCAR-5 ovarian, 115%; in the test with OVCAR-4 ovarian it was 92.5%; in the test on SK-OV-3 ovarian it was 90.4%. For the same compound, the growth was 82% with IGROV1 ovarian; 91.8% in the test with OVCAR-3 ovarian; 96.8% in the test with HS 578T breast; 96% in the test with NCI/ADR-RES ovarian; 34.4% with T-47D breast; 114% in the test with MDA-MB-435 melanoma. The growth is 98.9% in the test with SW-620 colon; 26.8% in the test with MCF7 breast; 97.8% in the test with HCT-116 colon; 102% with HCC-2998 colon; 83.4% with KM12 colon.

On to `CCC(C)[C@H](NC(=O)NC(=O)NC(=O)CI)C(=O)OC` (some centres undefined), for which the growth in the test on SR leukemia is -40.7% (active); in the test with RPMI-8226 leukemia it was 61.9%; in the test on OVCAR-8 ovarian, 88.1%; in the test on OVCAR-5 ovarian, 94.3%; with OVCAR-4 ovarian it was 63.6%; in the test on SK-OV-3 ovarian, 88.4%. Besides, the growth in the test on IGROV1 ovarian is 80.7%; in the test on OVCAR-3 ovarian, -39.5% (active); in the test with HS 578T breast, 84.9%; in the test with NCI/ADR-RES ovarian, 98.4%; in the test with T-47D breast it was 38.5%; in the test with MDA-MB-435 melanoma, 69.5%. Moreover, the growth in the test with SW-620 colon was 9.41% (active); with MCF7 breast, 42.1%; with HCC-2998 colon, 103%; in the test on KM12 colon it was 100%.

Regarding `C/C=C/C1OC23CCCCC2C(C#N)(C(=N)O3)C1(C#N)C#N` (centres undefined), the growth is 49.1% in the test with SR leukemia; 98.8% in the test with RPMI-8226 leukemia; 93.9% in the test with OVCAR-8 ovarian; 103% in the test on OVCAR-5 ovarian; 95% in the test on OVCAR-4 ovarian; 103% in the test with SK-OV-3 ovarian. Besides, the growth in the test with IGROV1 ovarian is 96.2%; with OVCAR-3 ovarian it was 90.2%; in the test on HS 578T breast, 96.9%; in the test on NCI/ADR-RES ovarian, 104%; in the test on T-47D breast, 84.9%; in the test with MDA-MB-435 melanoma it was 91.8%. In addition, the growth in the test with SW-620 colon is 92.9%; with MCF7 breast, 86.2%; in the test on HCT-116 colon, 94.2%; in the test with HCC-2998 colon, 109%; with KM12 colon, 96.3%.

Consider `CCOC(=O)C(=Cc1ccccc1[N+](=O)[O-])C(=O)OCC`, for which the growth is -10% (active) in the test on SR leukemia; 10.7% with RPMI-8226 leukemia; 12.2% in the test on OVCAR-8 ovarian; -31.5% (active) in the test with OVCAR-5 ovarian; 24.7% with OVCAR-4 ovarian; 62.4% in the test with SK-OV-3 ovarian. The growth was 37.8% in the test with IGROV1 ovarian; -20.7% (active) in the test on OVCAR-3 ovarian; 47.2% in the test on HS 578T breast; -29.4% (active) in the test with NCI/ADR-RES ovarian; 25.5% in the test on T-47D breast; 15.6% in the test on MDA-MB-435 melanoma. Moreover, the values for the growth in the test with HCC-2998 colon and with KM12 colon were 48.3% and -17.7% (active), respectively.

With `c1ccc(-c2n[nH]c(-c3ccccn3)n2)nc1`, the growth is 127% in the test with SR leukemia; 104% in the test on RPMI-8226 leukemia; 107% with OVCAR-8 ovarian; 100% in the test with OVCAR-5 ovarian; 103% in the test with OVCAR-4 ovarian; 108% with SK-OV-3 ovarian. The growth was 116% in the test on IGROV1 ovarian; 144% with OVCAR-3 ovarian; 139% in the test on HS 578T breast; 90.4% in the test on NCI/ADR-RES ovarian; 95.8% in the test on T-47D breast; 106% with MDA-MB-435 melanoma. Further, the growth is 117% in the test on SW-620 colon; 93.5% in the test with MCF7 breast; 110% in the test on HCT-116 colon; 108% in the test on HCC-2998 colon; 128% in the test on KM12 colon.

In the case of `Cc1cc(C)c(O)c(CNCCCNCc2cc(C)cc(C)c2O)c1`, the growth was -30.5% (active) with SR leukemia; 28.5% with RPMI-8226 leukemia; 82.2% with OVCAR-8 ovarian; 74.6% in the test with OVCAR-5 ovarian; 88.3% in the test on OVCAR-4 ovarian; 89.3% in the test on SK-OV-3 ovarian. Also, the growth in the test with IGROV1 ovarian is 62%; in the test on OVCAR-3 ovarian, 77%; in the test with HS 578T breast it was 11.2%; in the test with NCI/ADR-RES ovarian, 72.5%; in the test on T-47D breast, 67.3%; in the test on MDA-MB-435 melanoma it was 2.52% (active). The growth in the test with SW-620 colon is 71.8%; with MCF7 breast, 38.2%; in the test with HCT-116 colon it was 51.6%; with HCC-2998 colon it was -51.4% (active); in the test with KM12 colon, 61.3%.
